# Measured values as given in the supplement of paper PMC8728848.
# Shown is part of a subset that was picked to be rich in the strongest signals.
# Key:
# Assay in all cases: glycan array binding signal (z-score within array); higher = stronger binding
# Conditions in all cases: glycan notation: IUPAC condensed, linker removed
# [1] = molecular target: Fuc(a1-2)Gal(b1-3)GlcNAc(b1-3)GalNAc
# In short: (§1)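 Negative Z-scores can be read as non-binding. The Z-score is calculated within each array and then averaged across arrays of one protein sequence at different concentrations or buffers and across linkers. Arrays, 3228 in all, were curated from the Consortium for Functional Glycomics database and kept only where the protein sequence was available.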
# Fuc(a1-2)Gal(b1-4)Glc = molecular target: Fuc(a1-2)Gal(b1-4)Glc
# In short: as §1
# [2] = molecular target: Fuc(a1-2)Gal(b1-4)GlcNAc(b1-2)[Fuc(a1-2)Gal(b1-4)GlcNAc(b1-4)]Man(a1-3)[Fuc(a1-2)Gal(b1-4)GlcNAc(b1-2)Man(a1-6)]Man(b1-4)GlcNAc(b1-4)GlcNAc
# In short: as §1
# [3] = molecular target: Fuc(a1-2)Gal(b1-4)GlcNAc(b1-3)GalNAc
# In short: as §1
# [4] = molecular target: Fuc(a1-2)Gal(b1-4)GlcNAc(b1-3)[Fuc(a1-3)[Gal(b1-4)]GlcNAc(b1-6)]Gal(b1-4)Glc
# In short: as §1
# [5] = molecular target: Fuc(a1-2)Gal(b1-4)[Fuc(a1-3)]GlcNAc(b1-2)[Fuc(a1-2)Gal(b1-4)[Fuc(a1-3)]GlcNAc(b1-4)]Man(a1-3)[Fuc(a1-2)Gal(b1-4)[Fuc(a1-3)]GlcNAc(b1-2)Man(a1-6)]Man(b1-4)GlcNAc(b1-4)GlcNAc
# In short: as §1
# [6] = molecular target: Fuc(a1-2)[Gal(a1-3)]Gal(b1-4)GlcNAc(b1-2)Man(a1-3)[Fuc(a1-2)[Gal(a1-3)]Gal(b1-4)GlcNAc(b1-2)Man(a1-6)]Man(b1-4)GlcNAc(b1-4)GlcNAc
# In short: as §1
# [7] = molecular target: Fuc(a1-2)[GalNAc(a1-3)]Gal(b1-3)GlcNAc
# In short: as §1
# [8] = molecular target: Fuc(a1-2)[GalNAc(a1-3)]Gal(b1-3)GlcNAc(b1-6)GalNAc
# In short: as §1
# [9] = molecular target: Fuc(a1-2)[GalNAc(a1-3)]Gal(b1-4)GlcNAc(b1-2)Man(a1-3)[Fuc(a1-2)[GalNAc(a1-3)]Gal(b1-4)GlcNAc(b1-2)Man(a1-6)]Man(b1-4)GlcNAc(b1-4)GlcNAc
# In short: as §1
# [10] = molecular target: Fuc(a1-2)[GalNAc(a1-3)]Gal(b1-4)GlcNAc(b1-6)GalNAc
# In short: as §1
# [11] = molecular target: Fuc(a1-3)[Gal(b1-4)]GlcNAc(b1-3)GalNAc
# In short: as §1
# Fuc(a1-4)GlcNAc = molecular target: Fuc(a1-4)GlcNAc
# In short: as §1
# Gal(a1-3)Gal(b1-4)GlcNAc = molecular target: Gal(a1-3)Gal(b1-4)GlcNAc
# In short: as §1
# Gal(b1-2)Gal = molecular target: Gal(b1-2)Gal
# In short: as §1
# Gal(b1-3)Gal = molecular target: Gal(b1-3)Gal
# In short: as §1
# [12] = molecular target: Gal(b1-3)GalNAc(b1-4)Gal(b1-4)Glc
# In short: as §1
# [13] = molecular target: Gal(b1-3)GlcNAc(a1-6)Gal(b1-4)GlcNAc
# In short: as §1
# [14] = molecular target: Gal(b1-3)GlcNAc(b1-3)Gal(b1-3)GlcNAc
# In short: as §1
# [15] = molecular target: Gal(b1-3)GlcNAc(b1-3)Gal(b1-4)[Fuc(a1-3)]GlcNAc(b1-6)[Gal(b1-3)GlcNAc(b1-3)]Gal(b1-4)Glc
# In short: as §1
# [16] = molecular target: Gal(b1-3)[Fuc(a1-4)]GlcNAc(b1-6)GalNAc
# In short: as §1
# [17] = molecular target: Gal(b1-4)GlcNAc(b1-3)Gal(b1-4)GlcNAc(b1-2)[Gal(b1-4)GlcNAc(b1-3)Gal(b1-4)GlcNAc(b1-6)]Man(a1-6)[Gal(b1-4)GlcNAc(b1-3)Gal(b1-4)GlcNAc(b1-2)Man(a1-3)]Man(b1-4)GlcNAc(b1-4)GlcNAc
# In short: as §1
# [18] = molecular target: Gal(b1-4)GlcNAc(b1-3)Gal(b1-4)GlcNAc(b1-3)Gal(b1-4)GlcNAc(b1-2)Man(a1-3)[Gal(b1-4)GlcNAc(b1-3)Gal(b1-4)GlcNAc(b1-3)Gal(b1-4)GlcNAc(b1-2)Man(a1-6)]Man(b1-4)GlcNAc(b1-4)GlcNAc
# In short: as §1
# [19] = molecular target: Gal(b1-4)GlcNAc(b1-3)Gal(b1-4)GlcNAc(b1-3)Gal(b1-4)GlcNAc(b1-3)Gal(b1-4)GlcNAc(b1-3)Gal(b1-4)GlcNAc(b1-2)Man(a1-3)[Gal(b1-4)GlcNAc(b1-3)Gal(b1-4)GlcNAc(b1-3)Gal(b1-4)GlcNAc(b1-3)Gal(b1-4)GlcNAc(b1-3)Gal(b1-4)GlcNAc(b1-2)Man(a1-6)]Man(b1-4)GlcNAc(b1-4)GlcNAc
# In short: as §1
# [20] = molecular target: Gal(b1-4)GlcNAc(b1-3)Gal(b1-4)GlcNAc(b1-3)Gal(b1-4)GlcNAc(b1-3)Gal(b1-4)GlcNAc(b1-3)Gal(b1-4)GlcNAc(b1-2)[Gal(b1-4)GlcNAc(b1-3)Gal(b1-4)GlcNAc(b1-3)Gal(b1-4)GlcNAc(b1-3)Gal(b1-4)GlcNAc(b1-3)Gal(b1-4)GlcNAc(b1-6)]Man(a1-6)[Gal(b1-4)GlcNAc(b1-3)Gal(b1-4)GlcNAc(b1-3)Gal(b1-4)GlcNAc(b1-3)Gal(b1-4)GlcNAc(b1-3)Gal(b1-4)GlcNAc(b1-2)Man(a1-3)]Man(b1-4)GlcNAc(b1-4)[Fuc(a1-6)]GlcNAc
# In short: as §1
# [21] = molecular target: Gal3S(b1-4)[Fuc(a1-3)]GlcNAc
# In short: as §1
# Gal3S6S(b1-4)GlcNAc6S = molecular target: Gal3S6S(b1-4)GlcNAc6S
# In short: as §1
# GalNAc(a1-3)Gal = molecular target: GalNAc(a1-3)Gal
# In short: as §1
# GalNAc(b1-4)Gal(b1-4)Glc = molecular target: GalNAc(b1-4)Gal(b1-4)Glc
# In short: as §1
# GalNAc(b1-4)GlcNAc = molecular target: GalNAc(b1-4)GlcNAc
# In short: as §1
binder,measurement,setting,value
PkBDPgamma (Plasmodium knowlesi) (protein) SAINQIFLQNNVMDKCNDKRKRGERDWDCPTEKDVCIPDRRYQLCMMEITNLVDTDTHFHSDIIFRKSYSRRRLIYDVGGRGDLLLKKYNNVYSEDLCKDIKWSLQDFGDIIMGTDMEGIGYSLVVQNNLRSIFGTGTSAELDRKKWWNDHKKDIWKAMILSVKEKNRYSAWNCKEDVQIKVEPQIYRWIREWGRDYMSEFREQRRKLNEKCEDKLYYSTMLICTLPPCNNACKSYDEWITGKKKQWDVLSTKFSSVKKAQKIETENIARAYDILKQELNGFNEVTFENEINKRDKLYNYFCVCIVQEARKNTQENVKNVGSGVESKAPSSNPINEAVKSSSGEGKVQEDSAHRSVNEGEGKSSTNEADPGSQPGAAASGGGSGGGTGGGVDLAPQMLRELQETNAALQDVRELLRQQVKEITFLKNTVMECDACGGPLDRNLPPLAPLGPTGGWSHPQFEK,glycan array binding signal (z-score),[1],0.928
same,glycan array binding signal (z-score),Fuc(a1-2)Gal(b1-4)Glc,-0.028
same,glycan array binding signal (z-score),[2],-0.391
same,glycan array binding signal (z-score),[3],1.14
same,glycan array binding signal (z-score),[4],-0.305
same,glycan array binding signal (z-score),[5],0.541
same,glycan array binding signal (z-score),[6],0.37
same,glycan array binding signal (z-score),[7],0.388
same,glycan array binding signal (z-score),[8],-0.403
same,glycan array binding signal (z-score),[9],0.106
same,glycan array binding signal (z-score),[10],-0.264
same,glycan array binding signal (z-score),[11],0.185
same,glycan array binding signal (z-score),Fuc(a1-4)GlcNAc,-0.191
same,glycan array binding signal (z-score),Gal(a1-3)Gal(b1-4)GlcNAc,-0.331
same,glycan array binding signal (z-score),Gal(b1-2)Gal,-0.181
same,glycan array binding signal (z-score),Gal(b1-3)Gal,0.074
same,glycan array binding signal (z-score),[12],0.593
same,glycan array binding signal (z-score),[13],-0.036
same,glycan array binding signal (z-score),[14],-0.37
same,glycan array binding signal (z-score),[15],-0.308
same,glycan array binding signal (z-score),[16],-0.142
same,glycan array binding signal (z-score),[17],0.897
same,glycan array binding signal (z-score),[18],0.866
same,glycan array binding signal (z-score),[19],1.25
same,glycan array binding signal (z-score),[20],0.939
same,glycan array binding signal (z-score),[21],-0.081
same,glycan array binding signal (z-score),Gal3S6S(b1-4)GlcNAc6S,-0.041
same,glycan array binding signal (z-score),GalNAc(a1-3)Gal,-0.429
same,glycan array binding signal (z-score),GalNAc(b1-4)Gal(b1-4)Glc,-0.243
same,glycan array binding signal (z-score),GalNAc(b1-4)GlcNAc,-0.002
